# PubChem BioAssay (Tox21)
# Results filed as inconclusive are left out. Where a call stands in place of a potency, no number is given. A structure can be active in one record and inactive in another. Activity calls are given as the source filed them. Calls follow the shape of the dose curve; as a rule, active = well fitted curve in the direction sought with a large enough effect in the repeat runs; inconclusive = weak or mixed curves; inactive = no such curve, though single readings can be large; an effect the other way counts as inactive or inconclusive.
# Assays:
# [1] = A CellTox Green Cytotoxicity Assay to monitor cytotoxicity in HEK293 cells - 8 hour (AID 1224884); also: nearly all actives have a fitted effect of over 35% in size
# How it was run: (§1)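 Each value comes from one timepoint of a single continuous run in which HEK293 cells with CellTox Green were exposed to compound for up to 40 h at 37 C, dye fluorescence rising with cell death.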
# [2] = qHTS RealTime-Glo MT Cell Viability Assay in HepG2 cells - 16 hour (AID 1224885); also: nearly all actives have a fitted effect of over 50% in size
# How it was run: (§2)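 Viability was tracked continuously by NanoLuc luminescence from prosubstrate reduced by living HepG2 cells, at successive time points over 40 h of compound exposure. Cells with reagent were preincubated 5 h at 37 °C before compound addition.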
# [3] = qHTS RealTime-Glo MT Cell Viability Assay in HEK293 cells - 24 hour (AID 1224886); also: nearly all actives have a fitted effect of over 50% in size; also: potency is read from the fitted curve at half-maximal effect
# How it was run: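 Viability tracked continuously by luminescence as live cells reduce a prosubstrate for NanoLuc; HEK293 cells preincubated 5 h, compound-treated at 37 C, and read at 0, 8, 16, 24, 32 and 40 h.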
# [4] = qHTS RealTime-Glo MT Cell Viability Assay in HEK293 cells - 8 hour (AID 1224887); also: top concentration of the series differs between compounds; nearly all actives have a fitted effect of over 50% in size
# How it was run: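 qHTS format; HEK293 cells with NanoLuc/prosubstrate reagent, 37 C/5% CO2 for 5 h pre-dosing; compounds 23 nL in DMSO; luminescence at each time point reflects viable cells.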
# [5] = A CellTox Green Cytotoxicity Assay to monitor cytotoxicity in HEK293 cells - 16 hour (AID 1224888); also: nearly all actives have a fitted effect of over 35% in size
# How it was run: as §1
# [6] = target: Androgen receptor (Homo sapiens) (UniProt P10275); assay: qHTS assay to identify small molecule antagonists of the androgen receptor (AR) signaling pathway using the MDA cell line in the presence of 0.5 nM R1881 (AID 1259243); also: nearly all actives have a fitted effect of over 50% in size
# Androgen receptor (Homo sapiens), sequence (P10275 whole entry, looked up): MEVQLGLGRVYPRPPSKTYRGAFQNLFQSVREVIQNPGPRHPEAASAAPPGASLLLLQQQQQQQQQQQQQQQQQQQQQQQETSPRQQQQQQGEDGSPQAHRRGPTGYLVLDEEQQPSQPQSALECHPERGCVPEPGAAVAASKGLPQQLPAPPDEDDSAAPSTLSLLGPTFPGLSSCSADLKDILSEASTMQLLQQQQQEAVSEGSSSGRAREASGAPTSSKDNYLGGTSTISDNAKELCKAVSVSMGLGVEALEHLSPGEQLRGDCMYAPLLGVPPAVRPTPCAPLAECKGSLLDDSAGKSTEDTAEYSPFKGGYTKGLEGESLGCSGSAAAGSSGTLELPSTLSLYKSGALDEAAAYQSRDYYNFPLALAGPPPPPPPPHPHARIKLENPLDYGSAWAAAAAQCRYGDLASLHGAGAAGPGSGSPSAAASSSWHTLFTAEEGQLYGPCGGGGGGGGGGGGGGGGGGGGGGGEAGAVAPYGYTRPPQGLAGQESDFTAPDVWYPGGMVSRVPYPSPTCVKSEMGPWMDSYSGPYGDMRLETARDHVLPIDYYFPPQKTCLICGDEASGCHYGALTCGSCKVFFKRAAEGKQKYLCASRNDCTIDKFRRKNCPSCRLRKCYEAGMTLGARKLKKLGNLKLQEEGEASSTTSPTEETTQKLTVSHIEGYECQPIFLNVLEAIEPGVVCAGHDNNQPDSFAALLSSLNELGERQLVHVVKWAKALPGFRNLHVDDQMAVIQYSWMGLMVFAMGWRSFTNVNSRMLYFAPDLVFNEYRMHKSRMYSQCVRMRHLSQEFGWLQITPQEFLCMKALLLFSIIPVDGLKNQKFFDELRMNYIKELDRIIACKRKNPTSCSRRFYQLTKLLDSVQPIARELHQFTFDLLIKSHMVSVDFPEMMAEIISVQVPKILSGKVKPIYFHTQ
# How it was run: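 Inhibition of R1881 (0.5 nM final) induced reporter signal was measured in human MDA-kb2 cells; note the MMTV promoter also responds to GR. Exposure lasted 16 hr at 37C.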
# [7] = qHTS assay to identify small molecule antagonists of the estrogen receptor alpha (ER-alpha) signaling pathway using the BG1 cell line in the presence of 0.1 nM 17-beta-estradiol - cell viability counter screen (AID 1259241); also: nearly all actives have a fitted effect of over 40% in size
# How it was run: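 Following 5 days in phenol red-free medium with charcoal-stripped serum, VM7Luc4E2 cells received test compounds alongside 0.1 nM 17beta-estradiol (final) at 37C for 22 hr. Live cells were then quantified via protease-substrate fluorescence.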
# [8] = qHTS RealTime-Glo MT Cell Viability Assay in HepG2 cells - 0 hour (AID 1224889); also: nearly all actives have a fitted effect of over 50% in size
# How it was run: as §2
# [9] = qHTS assay to identify small molecule antagonists of the androgen receptor (AR) signaling pathway using the MDA cell line in the presence of 0.5 nM R1881 - cell viability counter screen (AID 1259242); also: nearly all actives have a fitted effect of over 45% in size
# How it was run: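 Fluorescence from CellTiter-Fluor, which reports protease activity of live cells, was read 30 min after reagent addition to MDA-kb2 cells that had been incubated 16 hr with compound and 0.5 nM R1881.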
# [10] = A CellTox Green Cytotoxicity Assay to monitor cytotoxicity in HepG2 cells - 8 hour (AID 1224890); also: nearly all actives have a fitted effect of over 45% in size
# How it was run: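 Continuous culture of HepG2 cells with a membrane-impermeant DNA dye; rising fluorescence marks dead cells. Compound exposure lasted up to 40 h at 37 C, with reads every 8 h from 0 h.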
SMILES,outcome [1],outcome [2],Potency [3],Potency [4],outcome [5],Potency [6],Potency [7],Potency [8],outcome [9],Potency [10]
FC(F)(F)c1ccc(Cl)c(Cl)c1,inactive,inactive,inactive,inactive,inactive,inactive,,,,
Oc1cccc2ccccc12,inactive,inactive,inactive,inactive,inactive,,inactive,,,
CC(=O)c1ccccc1,inactive,inactive,inactive,inactive,inactive,,inactive,inactive,inactive,
O=[N+]([O-])c1ccc(/C=C/c2ccc([N+](=O)[O-])cc2S(=O)(=O)O)c(S(=O)(=O)O)c1,inactive,inactive,inactive,inactive,inactive,,,,inactive,
O=C(O)CC(C(=O)O)C(CC(=O)O)C(=O)O (stereo not given),inactive,inactive,inactive,inactive,inactive,,inactive,,inactive,
O=P(OC(CCl)CCl)(OC(CCl)CCl)OC(CCl)CCl,inactive,inactive,24.4 µM (active),,inactive,,,,inactive,
CSCCC=O,inactive,inactive,inactive,inactive,inactive,,,,inactive,inactive
O=C(O)c1cc(C(=O)O)cc(S(=O)(=O)O)c1,inactive,inactive,inactive,inactive,inactive,,inactive,,,inactive
O=C(O)CCCCCCCCCCC(=O)O,inactive,inactive,inactive,inactive,inactive,,inactive,,inactive,
Cc1ccc(N(C)C)cc1,inactive,inactive,inactive,inactive,inactive,inactive,inactive,,,
CCCCC(CC)CO (stereo not given),inactive,inactive,inactive,inactive,inactive,,inactive,,inactive,inactive
OCCOCCOCCO,inactive,inactive,inactive,inactive,inactive,inactive,,,inactive,inactive
CCC(O)OCCCOC (stereo not given),inactive,inactive,inactive,inactive,inactive,,inactive,,,
C=C(C)C(=O)OCCOCCOCCOC(=O)C(=C)C,inactive,inactive,inactive,inactive,inactive,,inactive,,inactive,inactive
CCC(O)OC(O)CC (stereo not given),inactive,inactive,inactive,inactive,inactive,,inactive,,,inactive
C=C(C)C(=O)O[C@H]1C[C@@H]2CC[C@@]1(C)C2(C)C,inactive,,15.4 µM (active) and inactive,inactive,inactive,,,inactive,,inactive
Cc1cccc(O)c1,inactive,inactive,inactive,inactive,inactive,,,inactive,inactive,
CCCC(C)=O,inactive,inactive,inactive,inactive,inactive,,,,inactive,
O=S(=O)(O)c1ccc2ccccc2c1,inactive,inactive,inactive,inactive,inactive,,inactive,,inactive,inactive
C[Si](O[Si](C)(C)C)O[Si](C)(C)C,inactive,inactive,inactive,inactive,inactive,inactive,inactive,,inactive,inactive
CCCCCCOCCO,inactive,inactive,inactive,inactive,inactive,,inactive,,,inactive
CCCCCCCCCCCCOCCO,inactive,inactive,inactive,inactive,inactive,inactive,,,inactive,inactive
O=C(OCCOCCOC(=O)c1ccccc1)c1ccccc1,inactive,inactive,,,inactive,,inactive,,,inactive
CC(C)(N)CO,inactive,,inactive,inactive,inactive,,inactive,,inactive,inactive
CCCCCCCCCCCCCCCO,inactive,,inactive,inactive,inactive,,inactive,inactive,inactive,
C/C=C1/CC2C=CC1C2 (stereo not given),inactive,,inactive,inactive,inactive,,inactive,inactive,inactive,inactive
N[C@@H](Cc1cc(I)c(Oc2cc(I)c(O)c(I)c2)c(I)c1)C(=O)O,inactive,,inactive,inactive,inactive,,inactive,,inactive,inactive
C#CCN(C)Cc1ccccc1,inactive,,inactive,inactive,inactive,,inactive,inactive,inactive,inactive
CCCSc1ccc2nc(NC(=O)OC)[nH]c2c1,inactive,,inactive,inactive,inactive,,inactive,inactive,inactive,inactive
CCCCCCCCCC,inactive,,inactive,inactive,inactive,,,inactive,inactive,
